In PubChem BioAssay AID1159580 (chemical genetic matrix, 2015):
Hit rate of the full screen: of about 5,500 compounds, about 2,000 (36%) were called active. Not shown: some 18% with an inconclusive outcome. No stated cut-off is given here; in the data, active means normalized growth mostly below about 0.91 (no sharp cut-off); inconclusive means no clear call, values can overlap the other calls; inactive means mostly above about 0.92. This is one part of the list.

Assay: chemical genetic growth profiling, strain panel (AID 1159580);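 further: tested at 20 µM; growth read once vehicle control cultures reached saturation at 30 °C; 1 = growth at the plate median or of vehicle wells; lower values mean less growth of the strain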
Conditions: S. cerevisiae deletion strains, growth OD
[1] = locus YAR019C, strain CDC15, active compounds read low
[2] = locus YBL105C, strain PKC1, active compounds read low
[3] = locus YBR135W, strain CKS1, active compounds read low
[4] = locus YBR136W, strain MEC1, active compounds read low
[5] = locus YBR160W, strain CDC28, active compounds read low
[6] = locus YDL017W, strain CDC7, active compounds read low
[7] = locus YDL028C, strain MPS1, active compounds read low
[8] = locus YDL101C, strain DUN1, active compounds read low
[9] = locus YDL108W, strain KIN28, active compounds read low
[10] = locus YDL132W, strain cdc53, active compounds read low
[11] = locus YDL214C, strain PRR2, active compounds read low
[12] = locus YDR052C, strain DBF4, active compounds read low
[13] = locus YDR054C, strain cdc34, active compounds read low
[14] = locus YDR226W, strain ADK1, active compounds read low
[15] = locus YDR477W, strain SNF1, active compounds read low
[16] = locus YER123W, strain YCK3, active compounds read low
[17] = locus YER133W, strain GLC7, active compounds read low
[18] = locus YFL009W, strain cdc4, active compounds read low
[19] = locus YFL029C, strain CAK1, active compounds read low
[20] = locus YFR003C, strain YPI1, active compounds read low
[21] = locus YFR019W, strain FAB1, active compounds read low
[22] = locus YFR028C, strain CDC14, active compounds read low
[23] = locus YGR040W, strain KSS1, active compounds read low
[24] = locus YGR052W, strain FMP48, active compounds read low
[25] = locus YGR092W, strain DBF2, active compounds read low
[26] = locus YHR030C, strain SLT2, active compounds read low
[27] = locus YHR079C, strain IRE1, active compounds read low
[28] = locus YHR082C, strain KSP1, active compounds read low
[29] = locus YHR205W, strain SCH9, active compounds read low
[30] = locus YIL147C, strain SLN1, active compounds read low
[31] = locus YJL095W, strain BCK1, active compounds read low
[32] = locus YJL128C, strain PBS2, active compounds read low
[33] = locus YJL157C, strain FAR1, active compounds read low
[34] = locus YJR016C, strain ILV3, active compounds read low
[35] = locus YJR066W, strain TOR1 (second series), active compounds read low
[36] = locus YJR066W, strain TOR1, active compounds read low
[37] = locus YKL048C, strain ELM1, active compounds read low
[38] = locus YKL067W, strain YNK1, active compounds read low
[39] = locus YKL101W, strain HSL1, active compounds read low
[40] = locus YKL193C, strain SDS22, active compounds read low
[41] = locus YKL203C, strain TOR2, active compounds read low
[42] = locus YLR113W, strain HOG1, active compounds read low
[43] = locus YLR133W, strain CKI1, active compounds read low
[44] = locus YLR403W, strain SFP1, active compounds read low
[45] = locus YML070W, strain DAK1, active compounds read low
[46] = locus YMR001C, strain CDC5, active compounds read low
[47] = locus YMR205C, strain PFK2 (second series), active compounds read low
[48] = locus YMR277W, strain FCP1, active compounds read low
[49] = locus YNL006W, strain LST8, active compounds read low
[50] = locus YNL020C, strain ARK1, active compounds read low
[51] = locus YNL161W, strain CBK1, active compounds read low
[52] = locus YNL183C, strain NPR1, active compounds read low
[53] = locus YNL207W, strain RIO2, active compounds read low
[54] = locus YNL222W, strain SSU72, active compounds read low
[55] = locus YNL307C, strain MCK1 (second series), active compounds read low
[56] = locus YOL078W, strain AVO1, active compounds read low
[57] = locus YOL136C, strain PFK27, active compounds read low
[58] = locus YOR119C, strain RIO1, active compounds read low
[59] = locus YOR231W, strain MKK1, active compounds read low
[60] = locus YOR329C, strain SCD5, active compounds read low
[61] = locus YPL031C, strain PHO85, active compounds read low
[62] = locus YPL153C, strain RAD53, active compounds read low
[63] = locus YPL204W, strain HRR25, active compounds read low
[64] = locus YPL209C, strain IPL1, active compounds read low
[65] = locus YPL256C, strain CLN2, active compounds read low
[66] = locus YPR025C, strain CCL1, active compounds read low
[67] = locus YPR106W, strain ISR1, active compounds read low
[68] = locus YPR111W, strain DBF20, active compounds read low
[69] = strain NNK1, active compounds read low
[70] = strain TSCII, active compounds read low
[71] = locus YOR061W, strain CKA2, active compounds read low

Measured: normalized growth

Cc1nnsc1C(=O)NNc1ccc(F)cc1F
inactive: [1] 0.951 | [2] 0.951 | [3] 0.956 | [4] 0.961 | [5] 0.956 | [6] 0.949 | [7] 0.97 | [8] 0.956 | [9] 0.965 | [10] 0.955 | [11] 0.706 | [12] 0.954 | [13] 0.929 | [14] 0.953 | [15] 0.711 | [17] 0.827 | [18] 0.965 | [19] 0.941 | [20] 0.968 | [22] 0.952 | [23] 0.789 | [24] 0.646 | [25] 0.636 | [27] 0.925 | [28] 0.85 | [29] 0.924 | [30] 0.967 | [31] 0.544 | [32] 0.938 | [33] 0.804 | [34] 0.962 | [35] 0.683 | [36] 0.791 | [37] 0.952 | [38] 0.819 | [39] 0.917 | [40] 0.96 | [41] 0.928 | [43] 0.812 | [44] 0.883 | [45] 0.696 | [46] 0.949 | [47] 0.906 | [48] 0.959 | [49] 0.975 | [50] 0.92 | [51] 0.945 | [52] 0.837 | [53] 0.961 | [54] 0.954 | [55] 0.678 | [56] 0.955 | [57] 0.808 | [58] 0.911 | [59] 0.908 | [60] 0.958 | [61] 0.858 | [62] 0.832 | [63] 0.917 | [64] 0.943 | [66] 0.957 | [67] 0.963 | [68] 0.966 | [69] 0.977 | [70] 0.947
active: [16] 0.459 | [21] 0.584 | [26] 0.831 | [42] 0.683 | [65] 0.602

Cc1cc(Cl)ccc1NNC(=O)c1snnc1C
inactive: [1] 0.971 | [2] 0.949 | [3] 0.967 | [4] 0.949 | [5] 0.959 | [6] 0.951 | [7] 0.969 | [8] 0.968 | [9] 0.955 | [10] 0.978 | [11] 0.907 | [12] 0.957 | [13] 0.974 | [14] 0.977 | [15] 0.907 | [16] 0.816 | [17] 0.909 | [18] 0.979 | [19] 0.957 | [20] 0.957 | [21] 0.885 | [22] 0.958 | [23] 0.881 | [24] 0.965 | [25] 0.824 | [27] 0.919 | [28] 0.979 | [29] 0.919 | [30] 0.966 | [31] 0.888 | [32] 0.943 | [33] 0.881 | [34] 0.977 | [35] 0.841 | [36] 0.972 | [37] 0.935 | [38] 0.919 | [39] 0.914 | [40] 0.96 | [41] 0.962 | [43] 0.891 | [44] 0.887 | [45] 0.865 | [46] 0.951 | [47] 0.922 | [48] 0.958 | [49] 0.974 | [50] 0.894 | [51] 0.956 | [52] 0.942 | [53] 0.96 | [54] 0.956 | [55] 0.794 | [56] 0.954 | [57] 0.885 | [71] 0.866 | [58] 0.96 | [59] 0.878 | [60] 0.963 | [61] 0.911 | [62] 0.881 | [63] 0.874 | [64] 0.943 | [65] 0.881 | [66] 0.955 | [67] 0.976 | [68] 0.979 | [69] 0.955 | [70] 0.962
active: [26] 0.815 | [42] 0.84

Cc1cc(NNC(=O)c2ccccc2Cl)nc2c1c(C)nn2C
inactive: [1] 0.994 | [2] 0.989 | [3] 0.979 | [4] 0.979 | [5] 0.983 | [6] 0.987 | [7] 0.978 | [8] 0.994 | [9] 0.978 | [10] 0.978 | [11] 0.951 | [12] 0.99 | [13] 0.993 | [14] 0.976 | [15] 0.978 | [16] 0.938 | [17] 0.96 | [18] 0.98 | [19] 0.993 | [20] 0.987 | [21] 0.95 | [22] 0.973 | [23] 0.958 | [24] 1.01 | [25] 0.974 | [26] 1.07 | [27] 1.08 | [28] 1.05 | [29] 0.953 | [30] 0.984 | [31] 0.968 | [32] 0.966 | [33] 0.972 | [34] 0.988 | [35] 0.926 | [36] 1.08 | [37] 0.964 | [38] 0.958 | [39] 0.941 | [40] 0.985 | [41] 1.06 | [42] 0.93 | [43] 0.951 | [44] 0.968 | [45] 0.956 | [46] 0.992 | [47] 0.97 | [48] 0.986 | [49] 0.982 | [50] 0.973 | [51] 0.98 | [52] 1.03 | [53] 0.985 | [54] 0.989 | [55] 0.973 | [56] 0.978 | [57] 0.905 | [71] 0.94 | [58] 1.04 | [59] 0.978 | [60] 0.989 | [61] 0.97 | [62] 0.987 | [63] 0.945 | [64] 0.993 | [65] 1.05 | [66] 0.993 | [67] 0.999 | [68] 0.993 | [69] 0.998 | [70] 0.98
